Compound activity as filed in PubChem BioAssay.
Only a selection was taken, and hits are over-represented in it overall.
Artemis endo inh: inhibitors of human Artemis endonuclease activity. Q96SD1. recombinant Artemis, quenched FAM hairpin cleavage fluorescence. inhibition, % at 10 µM. 30,000 tested, 0.78% active. AID 686954;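 active = at 10 µM dose, at least 30% inhibition, measured as corrected fluorescence normalized to stimulator and neutral control wells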
Target sequence (Q96SD1 whole entry, looked up): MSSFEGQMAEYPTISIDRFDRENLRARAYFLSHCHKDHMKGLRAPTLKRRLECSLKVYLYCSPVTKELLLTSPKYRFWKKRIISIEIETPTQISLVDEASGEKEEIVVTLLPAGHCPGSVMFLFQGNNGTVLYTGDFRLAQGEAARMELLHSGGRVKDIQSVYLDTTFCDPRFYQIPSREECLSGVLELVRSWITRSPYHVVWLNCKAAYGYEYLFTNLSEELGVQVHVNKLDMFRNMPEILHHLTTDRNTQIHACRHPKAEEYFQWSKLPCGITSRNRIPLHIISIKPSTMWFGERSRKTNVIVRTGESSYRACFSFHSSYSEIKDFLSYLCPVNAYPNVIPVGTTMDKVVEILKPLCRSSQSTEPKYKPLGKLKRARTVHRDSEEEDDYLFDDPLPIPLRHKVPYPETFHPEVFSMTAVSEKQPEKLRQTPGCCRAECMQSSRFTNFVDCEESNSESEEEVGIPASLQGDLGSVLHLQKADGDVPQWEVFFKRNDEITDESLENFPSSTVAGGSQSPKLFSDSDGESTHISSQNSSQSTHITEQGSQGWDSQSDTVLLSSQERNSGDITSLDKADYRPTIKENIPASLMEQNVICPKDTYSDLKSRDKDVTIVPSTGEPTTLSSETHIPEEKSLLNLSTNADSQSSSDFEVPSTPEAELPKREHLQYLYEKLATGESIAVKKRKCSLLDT
Hits are given with their value; – = inactive.

SMILES	Artemis endo inh
CC1CCc2nc(NC(=O)CN3CCN(c4ccccc4)CC3)sc2C1 (centres undefined)	–
CC(=O)c1sc2nc(-c3cccs3)cc(C(F)(F)F)c2c1N	–
CC(=O)N(C)/C=C1\Sc2ccccc2C1=O	–
CCC1CCCCN1S(=O)(=O)c1ccc(C(=O)Nc2nnc(-c3ccccc3Cl)o2)cc1 (centres undefined)	36
CC(Sc1nc2ccccc2s1)C(=O)N1CCOCC1 (centres undefined)	–
COc1ccc(-c2ccc(C#N)c(OC(=O)c3c(Cl)cccc3Cl)n2)cc1	–
Cc1nnsc1SCCNC(=O)c1ccc(F)cc1	–
CCN(CC)c1ccc(C2C(C(C)=O)C(=O)CC(C)(O)C2C(C)=O)cc1 (centres undefined)	–
N#Cc1c(N2CCCC2)nc(N)c2c(N)nc(N3CCCC3)cc12	67
O=[N+]([O-])c1ccc(Oc2cccc(F)c2)c2ccncc12	–
CSc1nc(N(CCO)CCO)c2sc3nc(-c4ccco4)c4c(c3c2n1)CCC4	46
O=C(c1ccccc1)c1ccc(C(=O)N2CCN(c3ccc(F)cc3)CC2)o1	–
Cc1ccccc1CNC(=O)c1ccc(CSCc2ccccc2)cc1	–
Cc1cc(C)c(C(N)=O)c(Nc2cccc3ccccc23)n1	34
C=COCCNC(=O)Nc1ccc(Cl)cc1Cl	–
CNc1oc(-c2ccc(OCc3ccccc3)cc2)nc1C#N	–
O=C(COC(=O)c1ccccc1Nc1cccc(C(F)(F)F)c1)NCc1ccco1	–
Cc1cccc(Oc2ncc(-c3ccc(Cl)cc3)cn2)c1	–
C=CCSc1nnc(-c2cc3c(s2)-c2ccccc2CC3)o1	–
C/C(CC(=O)Nc1ccccn1)=N\NC(=O)C(=O)Nc1cccc(Cl)c1C	–
CC(C)CCn1c(N2CCN(c3cccc(Cl)c3)CC2)nc2c1c(=O)[nH]c(=O)n2C	–
COc1ccccc1-c1nnc(NC(=O)c2ccc(S(=O)(=O)N(C)C)cc2)o1	–
COc1ccc(/C=N/NC(=O)CSc2nnc(CCCc3ccc(OC)c(C)c3)o2)cc1	–
COc1ccccc1-n1cnnc1SCC(=O)c1ccc[nH]1	–
Cc1cccc(NC(=O)c2sc3nc4c(c(-c5cccs5)c3c2N)CN(C)CC4)c1	40
SMILES	Artemis endo inh
COC(=O)C1=C(N)Oc2cc(C)[nH]c(=O)c2C1c1cccnc1 (centres undefined)	–
O=C(Nc1nc2nc(-c3ccccc3)cc(=O)n2[nH]1)c1ccccc1	–
COC(=O)CN(C(=O)CSc1nnc(-c2cccc(OC)c2)o1)c1ccc(OC)cc1	34
COc1cc2c(C#N)c(N3CCN(c4ccccc4OC)CC3)nc(N)c2c(N)n1	45
Cc1ccc(C)n1-c1sccc1C(=O)O	33
CCOc1ccccc1N1CCN(C(=O)C(F)(F)F)CC1	–
CCCOc1ccc(N)cc1N	31
O=C(NC(=S)Nc1ccc2[nH]ncc2c1)c1ccccc1	–
N=c1c2c3c(sc2ncn1CCCO)CCCC3	–
COC(=O)Cn1ncn2cccc2c1=O	–
COC(=O)c1cc(C#N)c(Oc2ccc(F)cc2)nc1C	–
CCCC(=O)Nc1nnc(CC(=O)N2CCCC2)s1	–
O=C(Cc1cccs1)Nc1ccc(-c2nnc(-c3ccccc3)o2)cc1	–
O=C(CCCOc1ccc(Cl)cc1)NCC1CCCO1 (centres undefined)	–
O=[N+]([O-])c1cccc(/C=C/c2nc3ccc([N+](=O)[O-])cc3[nH]2)c1	–
O=C1c2ccccc2C(=O)c2c1ccc(C(=O)N1CCCCC1)c2NCCO	–
Cc1occc1-c1nnc(SCC(=O)N(C)CCC#N)n1N	–
COc1cc2c(cc1NC(=O)C(c1ccccc1)c1ccccc1)CCCC2	–
CCOc1cc(-c2ccc(N)c(OCC)c2)ccc1N	–
C=CCn1c(=O)c(C(=O)Nc2cccnc2)c(O)c2ccccc21	–
CCCOc1ccc(NC(=O)CC2C(=O)N(C)C(=S)N2Cc2cccs2)cc1 (centres undefined)	–
Cc1oc2c(c1C(=O)c1ccccc1)C(=O)C(=O)c1ccccc1-2	59
COc1ccc(CNC(=O)c2ccc(NS(=O)(=O)c3c(C)noc3C)cc2)cc1	–
Cc1cc(NS(=O)(=O)c2ccc(NC(=S)NC(=O)c3ccc(Cl)cc3Cl)cc2)no1	30
COc1ccc(C(=O)C2CN(c3ccccc3)CC2c2ccc(Cl)cc2)cc1 (centres undefined)	–
SMILES	Artemis endo inh
COc1ccc(/C=N/n2c(SC)nnc(C(C)(C)C)c2=O)c(OC)c1	–
O=C(O)c1ccccc1C(=O)c1cccs1	–
CCN1CCc2nc(NC(=O)CC(c3ccccc3)c3ccccc3)sc2C1	39
COc1cc(C(=O)Nc2ccc(S(=O)(=O)Nc3cc(C)on3)cc2)cc(OC)c1OC	–
Cn1cc(C(=O)c2ccc(Cl)cc2)cc1-c1nc2ccccc2n1C	–
Oc1c(C(Nc2ccccn2)c2ccccn2)ccc2cccnc12 (centres undefined)	38
O=C1Nc2ccccc2/C1=N/c1sc2c(c1C(=O)NCCc1ccccc1)CCCC2	–
COC(=O)C(CC(=O)c1ccc(Cl)cc1)c1ccc(C(C)C)cc1 (centres undefined)	–
CCOP(=O)(c1ccccc1)C1(O)CCCCC1 (centres undefined)	–
COc1ccccc1Nc1nc(C)cc(C)c1C(N)=O	–
O=C(Nn1nnnc1Nc1ccccc1)C12CC3CC(CC(C3)C1)C2	–
O=C(CSc1nnc(C2CC2)n1-c1ccccc1)NCCc1ccccc1	–
Cc1ccc(C(=O)COC(=O)CNS(=O)(=O)c2ccccc2)cc1[N+](=O)[O-]	–
Cc1c(F)cccc1NC(=O)CSCC(=O)Nc1ccccc1	–
O=C(c1ccco1)N1CCN(C(=O)c2cc(-c3ccccn3)nc3ccc(Cl)cc23)CC1	–
O=C(NC(C(=O)N/N=C/c1c2ccccc2cc2ccccc12)c1n[nH]c(=O)c2ccccc12)c1ccccc1 (centres undefined)	44
O=C(Nc1nc(-c2cccs2)c(-c2ccccc2)s1)c1ccco1	–
Cc1[nH]n2c(=O)c3c(nc2c1-c1ccc(Cl)cc1)CCC3	–
CCC(Sc1nc2ccccc2s1)C(=O)Nc1cc(C)on1 (centres undefined)	–
N#Cc1nc(-c2ccc(OCc3ccccc3)cc2)oc1NCc1ccco1	–
CC1CCCCN1S(=O)(=O)c1ccc(C(=O)Nc2nnc(-c3ccccc3Cl)o2)cc1 (centres undefined)	32
COc1ccc(OC)c(S(=O)(=O)NCC2CCCO2)c1 (centres undefined)	45
COc1cccc(/C=N/NC(=O)c2ccc(-c3ccccc3)cc2)c1O	–
N#Cc1sc2nc3c(c(-c4ccco4)c2c1N)CCCC3	–
Cc1ccc(CC2CC(=O)N(c3ccc(Cl)cn3)C2=O)cc1 (centres undefined)	–
SMILES	Artemis endo inh
O=C(CSc1ccc2c(c1)OCCO2)Nc1ccc(Br)cc1	–
COc1ccc(Cl)cc1NC(=O)NCCCl	–
CCCCCCn1c(N2CCN(c3ccccc3)CC2)nc2c1c(=O)[nH]c(=O)n2C	–
COc1cccc(C2(CSc3nnc(-c4cc(OC)c(OC)c(OC)c4)o3)OCCO2)c1	–
Cc1ccc(C2NNC(=O)C2NC(=O)c2ccccc2)cc1 (centres undefined)	–
Nc1ccc2oc(-c3cccc4ccccc34)nc2c1	–
CC(C)Cn1c2c(c(O)c(C(=O)Nc3ncccc3O)c1=O)CCCC2	30
